Screens deposited in PubChem BioAssay by The Scripps Research Institute Molecular Screening Center.
Only some compounds are listed: those with a hit (about 2.5% of all), similar ones and a draw of the others.
UHRF1 MBD2 ctr: UHRF1 methylated DNA binding inhibitors, primary screen, counter-screen for MBD2 inhibitor project, biochemical, TR-FRET, human UHRF1, single concentration; E3 ubiquitin-protein ligase UHRF1 (Homo sapiens), Q96T88; UHRF1 binding to methylated oligo; inhibition, % at 4.4 µM; 0.75% of 370,000 active; AID 687016, 2013;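 note: UHRF1 SRA domain binding a hemimethylated CpG hairpin DNA probe; 0% = median of test compound wells and 100% = reference inhibitor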
Target sequence (Q96T88 whole entry, looked up, the tested form may be a part): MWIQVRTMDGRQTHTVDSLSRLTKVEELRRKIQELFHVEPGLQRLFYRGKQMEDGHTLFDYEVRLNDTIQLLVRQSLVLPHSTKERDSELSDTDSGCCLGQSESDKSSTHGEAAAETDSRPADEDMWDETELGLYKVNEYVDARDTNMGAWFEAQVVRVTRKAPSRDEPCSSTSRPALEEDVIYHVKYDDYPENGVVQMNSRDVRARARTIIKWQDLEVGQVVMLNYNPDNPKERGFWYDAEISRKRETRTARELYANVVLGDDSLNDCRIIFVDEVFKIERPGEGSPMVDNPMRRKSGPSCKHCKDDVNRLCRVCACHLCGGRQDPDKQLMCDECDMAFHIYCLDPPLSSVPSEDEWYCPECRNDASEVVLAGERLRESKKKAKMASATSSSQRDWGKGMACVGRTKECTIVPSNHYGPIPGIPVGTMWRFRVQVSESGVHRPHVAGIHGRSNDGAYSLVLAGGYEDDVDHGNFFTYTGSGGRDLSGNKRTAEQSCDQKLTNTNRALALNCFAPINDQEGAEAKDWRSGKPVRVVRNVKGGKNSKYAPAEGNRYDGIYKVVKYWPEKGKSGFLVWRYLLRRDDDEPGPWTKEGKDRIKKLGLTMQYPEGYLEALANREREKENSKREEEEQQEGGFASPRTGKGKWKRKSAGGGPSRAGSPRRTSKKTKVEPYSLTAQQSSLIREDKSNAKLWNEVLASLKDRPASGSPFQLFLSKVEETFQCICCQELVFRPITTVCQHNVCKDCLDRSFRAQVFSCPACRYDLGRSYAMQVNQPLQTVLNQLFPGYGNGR
MBD2 DNA inh: inhibitors of MBD2 binding to methylated DNA, primary screen, biochemical, TR-FRET, DNA-binding domain, human. inhibition, % at 4.4 µM. MBD2 binding to methylated oligonucleotide. 0.31% of 370,000 active. Methyl-CpG-binding domain protein 2 (Homo sapiens), Q9UBB5; in the data active = inhibition above about 13%
PRMT1 FP inh: PRMT1 methyltransferase inhibitors, primary screen, biochemical, fluorescence polarization; Protein arginine N-methyltransferase 1 (Homo sapiens), Q99873; 1.3% of 370,000 active; inhibition, % at 2.79 µM; recombinant PRMT1, activity-based probe fluorescence polarization;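 active = inhibition above about 21% made by adding two undisclosed values, limit read from the data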
LEDGF integ inh: blockers of LEDGF/p75-dependent integrase strand transfer – biochemical, TR-FRET, high throughput, primary screen; HIV-1 integrase (with human LEDGF/p75); AID 743269, 2014; inhibition, % at 3.7 µM; TR-FRET IN-LEDGF/p75 DNA integration, Eu/Cy5; 0.64% of 370,000 active;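 active = inhibition above the screen-wide mean plus 3 SD, cut at about 13% in these data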;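 note: signal is the Cy5 over europium emission ratio at 671 and 618 nm; 0% = plate median of compound wells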
UHRF1 DNA bind: UHRF1 methylated DNA binding inhibitors, counter-screen for MBD2 inhibitor project, biochemical, TR-FRET, human UHRF1 | shares compounds with MBD2 DNA inh | inhibition, % at 4.4 µM | 25% of 1,000 active | AID 720530, 2013 | UHRF1 binding to methylated oligonucleotide;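 note: UHRF1 SRA domain binding a labeled hemimethylated CpG hairpin DNA; 0% = vehicle only and 100% = reference inhibitor with vehicle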
MBD2 confirm: inhibitors of MBD2 binding to methylated DNA, confirmation, biochemical, TR-FRET, DNA-binding domain, human. shares compounds with MBD2 DNA inh. TR-FRET MBD2-DBD binding to methylated oligonucleotide. inhibition, % at 4.4 µM. 26% of 1,000 active. AID 720531, 2013; in the data active = inhibition above about 14%
* marks the source's active call; other numbers are inactive results. Cut-off read from the data, not from the text of the source, unless noted: active = inhibition above about 21%; inactive = the rest.

What do the screens show for `COc1ccc(CC(=O)N2CCN(c3cccc(C)c3C)CC2)cc1`?
UHRF1 MBD2 ctr: 1; MBD2 DNA inh: 16*; PRMT1 FP inh: 1; LEDGF integ inh: -3; UHRF1 DNA bind: 5; MBD2 confirm: 4

Results for COc1ccc(S(=O)(=O)NCC(=O)N(CC(=O)NCC2CCCO2)Cc2ccc(F)cc2)cc1 (configuration not stated) ?
UHRF1 MBD2 ctr: -5; MBD2 DNA inh: 14*; PRMT1 FP inh: 2; LEDGF integ inh: 2; UHRF1 DNA bind: 1; MBD2 confirm: 3

How did COC(=O)C1=C(C)N(CCc2cc(OC)c(OC)c(OC)c2)C(=O)N[C@H]1c1ccccc1 do in these assays?
UHRF1 MBD2 ctr: 0; MBD2 DNA inh: 0; PRMT1 FP inh: 0; LEDGF integ inh: 3

Results for CCOC(=O)c1ccc(N2N=C(C)/C(=C/C=C/c3ccco3)C2=O)cc1 ?
UHRF1 MBD2 ctr: -4; MBD2 DNA inh: -4; PRMT1 FP inh: 1; LEDGF integ inh: 10

What do the screens show for `CCCOC1CCCN(C(=O)c2ccc(OC)c(OC3CCN(C(C)C)CC3)c2)C1` (configuration not stated)?
UHRF1 MBD2 ctr: 1; MBD2 DNA inh: -1; PRMT1 FP inh: 2; LEDGF integ inh: -1

How did COc1ccccc1NS(=O)(=O)/C=C/c1ccccc1 do in these assays?
UHRF1 MBD2 ctr: 4; MBD2 DNA inh: 14*; PRMT1 FP inh: 4; LEDGF integ inh: -3; UHRF1 DNA bind: 6; MBD2 confirm: 4

Results for COc1ccc(/C(C)=N/NC(=O)c2sccc2-n2cccc2)cc1 ?
UHRF1 MBD2 ctr: 5; MBD2 DNA inh: 0; PRMT1 FP inh: 3; LEDGF integ inh: 0

Results for CCOc1ccccc1NC(=O)C1CCCN(S(=O)(=O)c2ccc3c(c2)CCCN3C(C)=O)C1 (configuration not stated) ?
UHRF1 MBD2 ctr: 1; MBD2 DNA inh: 0; PRMT1 FP inh: -9; LEDGF integ inh: 5

What do the screens show for `O=C(CNC(=O)c1ccccc1)OCN1C(=O)c2ccccc2C1=O`?
UHRF1 MBD2 ctr: 2; MBD2 DNA inh: 15*; PRMT1 FP inh: 1; LEDGF integ inh: -1; UHRF1 DNA bind: 8; MBD2 confirm: 4

How did O=C(COC(=O)Cc1cccc(C(F)(F)F)c1)NCc1ccco1 do in these assays?
UHRF1 MBD2 ctr: 35*; MBD2 DNA inh: 17*; PRMT1 FP inh: -1; LEDGF integ inh: 11; UHRF1 DNA bind: 21*; MBD2 confirm: 6

How did C/C=C/C=C/C(=O)N1CC2(CC(c3cccc(NC(=O)/C=C/C)c3)=NO2)C[C@@H]1C(N)=O (some centres not stated) do in these assays?
UHRF1 MBD2 ctr: 1; MBD2 DNA inh: 3; PRMT1 FP inh: 13; LEDGF integ inh: 1

What do the screens show for `COC(=O)[C@H](CC(C)C)N(Cc1cn(Cc2ccc(C)cc2)nn1)S(=O)(=O)c1ccccc1Br`?
UHRF1 MBD2 ctr: 19; MBD2 DNA inh: 18*; PRMT1 FP inh: 2; LEDGF integ inh: 2; UHRF1 DNA bind: 6; MBD2 confirm: 8

What do the screens show for `CN(C)CCNC(=O)c1cccc2nc3cccc(F)c3nc12`?
UHRF1 MBD2 ctr: 23*; MBD2 DNA inh: 35*; PRMT1 FP inh: 0; LEDGF integ inh: -3; UHRF1 DNA bind: 35*; MBD2 confirm: 37*

Results for COc1cc(C2c3sc(=O)[nH]c3SC3C(=O)N(c4ccc(Br)cc4)C(=O)C32)ccc1O (configuration not stated) ?
UHRF1 MBD2 ctr: -6; MBD2 DNA inh: -10; PRMT1 FP inh: 8; LEDGF integ inh: 6
